Read-outs that look alike come from different tables or passages of the source.
Experiments:
[1] = tested on: ZAK; conditions: concentration: 1 μM, replicates: in singlicate; n = 1
[2] = tested on: ZAP70; conditions: concentration: 1 μM, replicates: in singlicate; n = 1
[3] = tested on: T1, p38-alpha; conditions: n = 1
T1 construct: gene MAPK14

[4] = tested on: T2, p38-beta; conditions: concentration: 1 μM, replicates: in singlicate; n = 1
T2 construct: gene MAPK11

[5] = tested on: p38-delta; conditions: concentration: 1 μM, replicates: in singlicate; n = 1
[6] = tested on: T3, p38-gamma; conditions: concentration: 1 μM, replicates: in singlicate; n = 1
T3 construct: gene MAPK12

[7] = concentration: 1 μM, replicates: in singlicate
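Note: KINOMEscan kinase panel screen.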

Row | Compound | %Inh [1] [%] | %Inh [2] [%] | %Inh [3, 7] [%] | %Inh [4] [%] | %Inh [5] [%] | %Inh [6] [%] | %Inh ([3]; 1 µM) [%]
1 | O=C(O)C(F)(F)F.O=c1[nH]ccc2nc(N[C@@H]3CCNC3)nc(Nc3cc(Cl)cc(Cl)c3)c12 [GSK2188764] | 0 | 1 | 0 | 0 | 18 | 23 | 
2 | O=C(Nc1n[nH]c2nc(-c3ccccc3)ccc12)C1CC1 [SB-708999] | 15 | 19 | 10 | 29 | 25 | 2 | 
3 | COc1cc(Nc2nccc(N3CCC(NC(=O)Nc4ccc5c(c4)OCO5)C3)n2)cc(OC)c1OC (stereo not drawn) [GSK1379766] | 34 | 0 | 0 | 0 | 24 | 0 | 
4 | Cc1cc(-c2c(-c3ccc(F)cc3)ncn2CCCN2CCOCC2)nc(N)n1 [SB-222517] | 13 | 15 | 22 | 17 | 0 | 27 | 
5 | Cc1ccc(NC(=O)c2ccc(Cl)c(Cl)c2)cc1-c1ccc(C(=O)Nc2ccncc2)cc1 [GSK1398460] | 49 | 0 | 0 | 12 | 24 | 0 | 
6 | COc1cccc(NC(=O)NCCNc2ccnc(Nc3ccc(F)cc3)n2)c1 [GSK1379879] | 34 | 17 | 0 | 0 | 59 | 0 | 
7 | COc1cccc(C2=C(Nc3cccc(O)c3)C(=O)NC2=O)c1 [SB-390771] | 38 | 5 | 0 | 0 | 45 | 18 | 
8 | Fc1cc(Cl)ccc1Nc1ccnc2cc(-c3ccc(CN4CCOCC4)o3)ccc12 [GW560109] | 50 | 3 | 28 | 0 | 25 | 0 | 
9 | Nc1ncc(-c2ccc3nccc(-c4ccncc4)c3c2)cc1S(=O)(=O)N1CCCCC1 [GSK1693850] | 22 | 0 | 0 | 0 | 36 | 22 | 
10 | CC(C)c1nc(-c2cccc(NS(=O)(=O)c3c(F)cccc3F)c2)c(-c2ccnc(Nc3ccc(N4CCOCC4)nc3)n2)s1.Cl [GSK1723980] | 98.6 | 0 | 27 | 10 | 0 | 0 | 
11 | CCOc1nccc(-c2c(-c3ccc(F)cc3)ncn2C2CCNCC2)n1 [SB-249175] | 15 | 32 | 99.3 | 100 | 4 | 43 | 
12 | Nc1ncc(-c2cn[nH]c2)c2scc(-c3ccc4c(c3)CCN4C(=O)Cc3ccccc3)c12 [GSK2593067] | 50 | 4 | 0 | 0 | 15 | 0 | 
13 | CN(c1ccc(F)c(NC(=O)c2cccc(OC(C)(C)C#N)c2Cl)c1)c1ccc2nc(NC(=O)C3CC3)sc2n1 | 64 | 0 | 70 | 6 | 0 | 37 | 
14 | c1ccc(Oc2ccc(Nc3ccnc4cc(-c5ccc(CN6CCCCC6)o5)ccc34)cc2)nc1 [GW567143] | 66 | 0 | 0 | 0 | 0 | 0 | 
15 | CCn1cnc2c(NCc3ccccc3)ncnc21 [SKF-96418] | 0 | 30 | 0 | 0 | 0 | 0 | 
16 | N#CC1(c2cccc(C(=O)Nc3cccc(Oc4ccc5nc(NC(=O)C6CC6)sc5n4)c3)c2)CC1 | 90 | 0 | 40 | 36 | 0 | 26 | 
17 | CC(C)(C)c1ccc(C(=O)Nc2cn3cc(-n4ccnc4)ccc3n2)cc1 | 7 | 0 | 11 | 9 | 21 | 0 | 
18 | N#Cc1cnc2cc(-c3cnc(CNCCN4CCOCC4)s3)ccc2c1Nc1ccc(Oc2ccccc2)cc1 [GW664114] | 95.6 | 59 | 0 | 0 | 37 | 0 | 
19 | COc1cc(Nc2nccc(N3CCC(NS(=O)(=O)c4ccc(NC(C)=O)cc4)CC3)n2)cc(OC)c1OC [GSK1379825] | 64 | 5 | 0 | 52 | 11 | 0 | 
20 | Cc1cccc(Nc2nc(N[C@H]3CCCC[C@H]3N)ncc2C(N)=O)c1.Cl [GSK986310] | 0 | 92.9 | 0 | 0 | 45 | 0 | 

Row | Compound | %Inh [1] [%] | %Inh [2] [%] | %Inh [3, 7] [%] | %Inh [4] [%] | %Inh [5] [%] | %Inh [6] [%] | %Inh ([3]; 1 µM) [%]
21 | Cc1ccc(O)cc1Nc1ccnc2cc(-c3ccc(CN4CCCCC4)o3)ccc12 [GW557777] | 75 | 0 | 15 | 6 | 0 | 18 | 
22 | CN(C)CCOc1ccc(-c2cc(-c3ccc(Cl)c(O)c3)c(-c3ccncc3)[nH]2)cc1.Cl.Cl [SB-684387] | 20 | 20 | 54 | 70 | 19 | 23 | 
23 | COc1cccc(CC(=O)N2CCc3cc(-c4cn(C)c5ncnc(N)c45)ccc32)c1 [GSK2608899] | 0 | 0 | 0 | 0 | 48 | 0 | 
24 | Nc1cccc(-c2ccc3c(N)n[nH]c3c2)c1 [GSK2193613] | 11 | 0 | 6 | 0 | 17 | 45 | 
25 | Cl.N#CCc1ccc(Nc2nccc(Nc3ccc(Oc4ccccc4)cc3)n2)cc1 [GW639905] | 45 | 0 | 0 | 0 | 5 | 0 | 
26 | Cc1nn2c(=O)cc(N3CCO[C@H](C)C3)nc2n1Cc1cccc(Cl)c1Cl [GSK2373693] | 15 | 0 | 66 | 0 | 15 | 0 | 
27 | Cn1cc(-c2cnc(N)c3c(-c4ccc5c(c4)CCN5C(=O)Cc4ccccc4)csc23)cn1 [GSK2593074] | 59 | 0 | 8 | 1 | 0 | 14 | 
28 | O=C1NC(=O)C(c2ccccc2Cl)=C1Nc1cccc(Cl)c1 [SB-342409] | 21 | 0 | 0 | 0 | 28 | 0 | 
29 | O=C(O)C(F)(F)F.O=c1[nH]ccc2nc(N[C@@H]3CCNC3)nc(Nc3ccc4c(c3)S(=O)(=O)CC4)c12 [GSK2181306] | 0 | 1 | 0 | 0 | 44 | 23 | 
30 | COc1cc(Nc2ccnc3cc(-c4ccncc4)ccc23)cc(OC)c1OC.Cl [GW494610] | 49 | 8 | 52 | 66 | 2 | 0 | 
31 | Cc1cccc(Nc2nc(NCCN)ncc2C(N)=O)c1 [GSK1292139] | 0 | 74 | 45 | 0 | 24 | 0 | 
32 | O=C(Nc1c(F)cccc1F)c1cc(C(=O)c2ccccc2F)c[nH]1 [GSK1326180] | 0 | 0 |  | 15 | 0 | 7 | 47
33 | CN(c1ccc(NC(=O)Nc2cccc(Cl)c2)cc1)c1ccnc(N)n1.Cl [GW830707] | 0 | 0 | 0 | 6 | 0 | 0 | 
34 | Cl.O=C(Nc1ccc(Oc2ccc3[nH]c(NC(=O)c4ccco4)nc3c2)cc1)Nc1cc(C(F)(F)F)ccc1F [GW683134] | 99.2 | 0 | 65 | 74 | 39 | 0 | 
35 | CNc1nccc(-c2ccc3c(N)n[nH]c3c2)n1 [GSK2206003] | 22 | 0 | 6 | 0 | 22 | 25 | 
36 | CCNc1nccc(-c2c(-c3ccc(F)cc3)ncn2C2CCN(C)CC2)n1 | 7 | 0 | 99.8 | 63 | 0 | 36 | 
37 | CN(C)CCNS(=O)(=O)c1ccc(-c2ccnc3[nH]ccc23)cc1 [GSK977620] | 83 | 0 | 0 | 1 | 39 | 0 | 
38 | Cc1ccc(Nc2ccnc(Nc3ccc(C)c(F)c3)n2)cc1O.Cl [GW582868] | 2 | 0 | 0 | 0 | 30 | 0 | 
39 | Cc1ccc(O)cc1Nc1ccnc2ccc(C(C)(C)C)cc12 [GW856805] | 0 | 15 | 1 | 16 | 0 | 41 | 
40 | CN(c1ccc2c(c1)nc(NCc1ccccc1)n2C)c1ccnc(Nc2ccc(CS(C)(=O)=O)cc2)n1.Cl [GW811603] | 4 | 27 | 2 | 0 | 27 | 0 | 

Source: article PMC5540273 (PLoS ONE, 2017)
